# From PubChem BioAssay AID1159580 (chemical genetic matrix, 2015)
# “And” between values parts separate entries of the source, which are not always exact repeats. Equal entries are not always repeated. Out of some 5,500 compounds screened, about 2,000 (36%) were called active. Inconclusive results (about 18%) are left out. Some of the results follow. Values without a mark were called inactive. Rule as the data show it: active = normalized growth mostly below about 0.91 (no sharp cut-off); inconclusive = no clear call, values can overlap the other calls; inactive = mostly above about 0.92.
# Assay: chemical genetic growth profiling, strain panel (AID 1159580);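 also: tested at 20 µM; growth read once vehicle control cultures reached saturation at 30 °C; 1 = growth at the plate median or of vehicle wells; lower values mean less growth of the strain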
# Settings: S. cerevisiae deletion strains, growth OD
smiles,measurement,setting,value
CCN(CC)Cc1ccc(Nc2ccnc3cc(Cl)ccc23)cc1O,normalized growth,"locus YAL021C, strain ccr4, stronger effect = lower value",0.986
same,normalized growth,"locus YAL026C, strain drs2, stronger effect = lower value",1.03
same,normalized growth,"locus YAL030W, strain snc1, stronger effect = lower value",1
same,normalized growth,"locus YBL061C, strain skt5, stronger effect = lower value",1.03
same,normalized growth,"locus YBR009C, strain hhf1, stronger effect = lower value",0.96
same,normalized growth,"locus YBR021W, strain FUR4, stronger effect = lower value",0.995
same,normalized growth,"locus YBR023C, strain chs3, stronger effect = lower value",1.03
same,normalized growth,"locus YBR171W, strain sec66, stronger effect = lower value",1.05
same,normalized growth,"locus YBR229C, strain ROT2, stronger effect = lower value",1
same,normalized growth,"locus YBR231C, strain swc5, stronger effect = lower value",0.989
same,normalized growth,"locus YBR279W, strain paf1, stronger effect = lower value",1.01
same,normalized growth,"locus YCL011C, strain gbp2, stronger effect = lower value",1
same,normalized growth,"locus YCL016C, strain dcc1, stronger effect = lower value",1.02
same,normalized growth,"locus YCL029C, strain bik1, stronger effect = lower value",1
same,normalized growth,"locus YCL061C, strain MRC1, stronger effect = lower value",1.01
same,normalized growth,"locus YCL069W, strain vba3, stronger effect = lower value",1.02
same,normalized growth,"locus YCR088W, strain abp1, stronger effect = lower value",1.03
same,normalized growth,"locus YDL005C, strain med2, stronger effect = lower value",1.04
same,normalized growth,"locus YDL035C, strain GPR1, stronger effect = lower value",1.01
same,normalized growth,"locus YDL040C, strain nat1, stronger effect = lower value",1
same,normalized growth,"locus YDL074C, strain BRE1, stronger effect = lower value",1
same,normalized growth,"locus YDL101C, strain DUN1, stronger effect = lower value",1.01
same,normalized growth,"locus YDL185W, strain tfp1, stronger effect = lower value",0.997
same,normalized growth,"locus YDL192W, strain arf1, stronger effect = lower value",0.999
same,normalized growth,"locus YDR001C, strain nth1, stronger effect = lower value",1.03
same,normalized growth,"locus YDR069C, strain doa4, stronger effect = lower value",1.01
same,normalized growth,"locus YDR101C, strain arx1, stronger effect = lower value",0.988
same,normalized growth,"locus YDR137W, strain rgp1, stronger effect = lower value",1.07
same,normalized growth,"locus YDR150W, strain NUM1, stronger effect = lower value",1.01
same,normalized growth,"locus YDR159W, strain sac3, stronger effect = lower value",0.941
same,normalized growth,"locus YDR162C, strain NBP2, stronger effect = lower value",1.02
same,normalized growth,"locus YDR195W, strain ref2",0.971
same,normalized growth,"locus YDR297W, strain sur2, stronger effect = lower value",1.02
same,normalized growth,"locus YDR318W, strain mcm21, stronger effect = lower value",1
same,normalized growth,"locus YDR334W, strain swr1, stronger effect = lower value",1.02
same,normalized growth,"locus YDR335W, strain msn5, stronger effect = lower value",1.03
same,normalized growth,"locus YDR388W, stronger effect = lower value",0.998
same,normalized growth,"locus YDR392W, strain spt3, stronger effect = lower value",0.737 (active)
same,normalized growth,"locus YDR502C, strain sam2, stronger effect = lower value",0.997
same,normalized growth,"locus YEL003W, strain gim4, stronger effect = lower value",1.01
same,normalized growth,"locus YEL037C, strain rad23, stronger effect = lower value",1.03
same,normalized growth,"locus YEL061C, strain CIN8 (second series), stronger effect = lower value",1.01
same,normalized growth,"locus YEL061C, strain CIN8, stronger effect = lower value",1
same,normalized growth,"locus YER015W, strain faa2, stronger effect = lower value",1
same,normalized growth,"locus YER016W, strain bim1, stronger effect = lower value",1.03
same,normalized growth,"locus YER110C, stronger effect = lower value",0.999
same,normalized growth,"locus YER111C, strain swi4, stronger effect = lower value",1.03
same,normalized growth,"locus YER155C, strain BEM2 (second series), stronger effect = lower value",0.865
same,normalized growth,"locus YER155C, strain BEM2, stronger effect = lower value",1
same,normalized growth,"locus YER167W, strain BCK2, stronger effect = lower value",1.01
same,normalized growth,"locus YFR010W, strain ubp6, stronger effect = lower value",0.992
same,normalized growth,"locus YGL078C, strain dbp3, stronger effect = lower value",1
same,normalized growth,"locus YGL086W, strain mad1, stronger effect = lower value",0.996
same,normalized growth,"locus YGL167C, strain pmr1, stronger effect = lower value",1.01
same,normalized growth,"locus YGL173C, strain kem1, stronger effect = lower value",0.991
same,normalized growth,"locus YGL227W, strain vid30, stronger effect = lower value",1.01
same,normalized growth,"locus YGL240W, strain doc1, stronger effect = lower value",0.958
same,normalized growth,"locus YGL248W, strain PDE1, stronger effect = lower value",1.01
same,normalized growth,"locus YGL253W, strain hxk2, stronger effect = lower value",1.01
same,normalized growth,"locus YGR078C, strain PAC10, stronger effect = lower value",1
same,normalized growth,"locus YGR135W, strain pre9, stronger effect = lower value",0.994
same,normalized growth,"locus YGR229C, strain SMI1, stronger effect = lower value",1.02
same,normalized growth,"locus YGR252W, strain gcn5, stronger effect = lower value",0.96
same,normalized growth,"locus YHR013C, strain ard1, stronger effect = lower value",0.96
same,normalized growth,"locus YHR027C, strain rpn1, stronger effect = lower value",1.01
same,normalized growth,"locus YHR030C, strain SLT2, stronger effect = lower value",1.01
same,normalized growth,"locus YHR079C, strain IRE1 (second series), stronger effect = lower value",0.999
same,normalized growth,"locus YHR079C, strain IRE1, stronger effect = lower value",1.07
same,normalized growth,"locus YHR094C, strain hxt1, stronger effect = lower value",0.998
same,normalized growth,"locus YHR129C, strain ARP1, stronger effect = lower value",1
same,normalized growth,"locus YHR142W, strain chs7, stronger effect = lower value",1.03
same,normalized growth,"locus YHR200W, strain rpn10, stronger effect = lower value",0.997
same,normalized growth,"locus YIL066C, strain RNR3, stronger effect = lower value",1.02
same,normalized growth,"locus YIL073C, strain SPO22, stronger effect = lower value",1.01
same,normalized growth,"locus YIL125W, strain kgd1, stronger effect = lower value",1
same,normalized growth,"locus YIR030C, strain dcg1, stronger effect = lower value",0.997
same,normalized growth,"locus YJL092W, strain hpr5, stronger effect = lower value",1.01
same,normalized growth,"locus YJL095W, strain BCK1 (second series), stronger effect = lower value",1.01
same,normalized growth,"locus YJL095W, strain BCK1, stronger effect = lower value",1 and 1.05
same,normalized growth,"locus YJL115W, strain asf1, stronger effect = lower value",1.04
same,normalized growth,"locus YJL129C, strain trk1, stronger effect = lower value",1.01
same,normalized growth,"locus YJL134W, strain LCB3, stronger effect = lower value",1.01
same,normalized growth,"locus YJL154C, strain vps35, stronger effect = lower value",1.02
same,normalized growth,"locus YJL164C, strain tpk1, stronger effect = lower value",1
same,normalized growth,"locus YJL166W, strain qcr8, stronger effect = lower value",0.992
same,normalized growth,"locus YJL168C, strain set2, stronger effect = lower value",1
same,normalized growth,"locus YJL187C, strain SWE1 (second series), stronger effect = lower value",1
same,normalized growth,"locus YJR043C, strain POL32, stronger effect = lower value",0.996
same,normalized growth,"locus YJR066W, strain TOR1, stronger effect = lower value",0.992
same,normalized growth,"locus YJR075W, strain HOC1, stronger effect = lower value",1.01
same,normalized growth,"locus YKL009W, strain mrt4, stronger effect = lower value",0.997
same,normalized growth,"locus YKL068W, stronger effect = lower value",0.996
same,normalized growth,"locus YKL085W, strain MDH1 (second series), stronger effect = lower value",0.995
same,normalized growth,"locus YKL085W, strain MDH1, stronger effect = lower value",0.995
same,normalized growth,"locus YKL160W, strain elf1, stronger effect = lower value",1.04
same,normalized growth,"locus YKL190W, strain CNB1, stronger effect = lower value",1.01
same,normalized growth,"locus YKR001C, strain vps1, stronger effect = lower value",0.999
same,normalized growth,"locus YKR026C, strain gcn3, stronger effect = lower value",1.03
same,normalized growth,"locus YKR091W, strain srl3, stronger effect = lower value",1.02
same,normalized growth,"locus YLL001W, strain dnm1, stronger effect = lower value",1.01
same,normalized growth,"locus YLL026W, stronger effect = lower value",1.02
same,normalized growth,"locus YLL041C, strain sdh2, stronger effect = lower value",1.03
same,normalized growth,"locus YLR027C, strain aat2, stronger effect = lower value",1.01
same,normalized growth,"locus YLR039C, strain RIC1, stronger effect = lower value",1.01
same,normalized growth,"locus YLR058C, strain SHM2, stronger effect = lower value",1.01
same,normalized growth,"locus YLR102C, strain apc9, stronger effect = lower value",0.993
same,normalized growth,"locus YLR113W, strain HOG1, stronger effect = lower value",1.06
same,normalized growth,"locus YLR221C, strain rsa3, stronger effect = lower value",0.987
same,normalized growth,"locus YLR258W, strain gsy2, stronger effect = lower value",1.03
same,normalized growth,"locus YLR262C, strain YPT6 (second series), stronger effect = lower value",1.02
same,normalized growth,"locus YLR262C, strain YPT6, stronger effect = lower value",1.06
same,normalized growth,"locus YLR268W, strain sec22, stronger effect = lower value",0.993
same,normalized growth,"locus YLR320W, strain mms22, stronger effect = lower value",0.939
same,normalized growth,"locus YLR330W, strain CHS5, stronger effect = lower value",1.01
same,normalized growth,"locus YLR342W, strain FKS1 (second series), stronger effect = lower value",0.984
same,normalized growth,"locus YLR342W, strain FKS1, stronger effect = lower value",1.01
same,normalized growth,"locus YLR357W, strain rsc2, stronger effect = lower value",1.06
same,normalized growth,"locus YLR370C, strain arc18, stronger effect = lower value",1.02
same,normalized growth,"locus YLR371W, strain rom2, stronger effect = lower value",1
same,normalized growth,"locus YLR384C, strain iki3, stronger effect = lower value",1.01
same,normalized growth,"locus YLR418C, strain cdc73, stronger effect = lower value",0.98
same,normalized growth,"locus YML016C, strain PPZ1, stronger effect = lower value",1
same,normalized growth,"locus YML032C, strain rad52, stronger effect = lower value",0.99
same,normalized growth,"locus YML120C, strain ndi1, stronger effect = lower value",1.02
same,normalized growth,"locus YML124C, strain tub3, stronger effect = lower value",1.01
same,normalized growth,"locus YMR058W, strain fet3, stronger effect = lower value",0.93
same,normalized growth,"locus YMR078C, strain ctf18, stronger effect = lower value",1
same,normalized growth,"locus YMR125W, strain sto1, stronger effect = lower value",1.05
same,normalized growth,"locus YMR129W, stronger effect = lower value",1.02
same,normalized growth,"locus YMR205C, strain PFK2, stronger effect = lower value",0.983
same,normalized growth,"locus YMR223W, strain ubp8, stronger effect = lower value",1
same,normalized growth,"locus YMR231W, strain pep5, stronger effect = lower value",1.01
same,normalized growth,"locus YMR307W, strain GAS1, stronger effect = lower value",1.01
same,normalized growth,"locus YNL067W, strain RPL9B, stronger effect = lower value",1
same,normalized growth,"locus YNL071W, strain lat1, stronger effect = lower value",1.03
same,normalized growth,"locus YNL128W, strain TEP1, stronger effect = lower value",1.02
same,normalized growth,"locus YNL153C, strain GIM3, stronger effect = lower value",0.987
same,normalized growth,"locus YNL183C, strain NPR1, stronger effect = lower value",1
same,normalized growth,"locus YNL209W, strain ssb2, stronger effect = lower value",1.01
same,normalized growth,"locus YNL233W, strain BNI4, stronger effect = lower value",1
same,normalized growth,"locus YNL248C, strain rpa49, stronger effect = lower value",1.03
same,normalized growth,"locus YNL250W, strain rad50, stronger effect = lower value",0.997
same,normalized growth,"locus YNL271C, strain bni1, stronger effect = lower value",1.03
same,normalized growth,"locus YNL298W, strain CLA4, stronger effect = lower value",1.01
same,normalized growth,"locus YNL307C, strain MCK1, stronger effect = lower value",0.997
same,normalized growth,"locus YNL322C, strain KRE1 (second series), stronger effect = lower value",1.05
same,normalized growth,"locus YNR049C, strain mso1, stronger effect = lower value",1.01
same,normalized growth,"locus YNR052C, strain pop2, stronger effect = lower value",1
same,normalized growth,"locus YOL006C, strain TOP1, stronger effect = lower value",1.04
same,normalized growth,"locus YOL012C, strain htz1",1.13
same,normalized growth,"locus YOL147C, strain pex11, stronger effect = lower value",0.996
same,normalized growth,"locus YOR001W, strain rrp6, stronger effect = lower value",0.995
same,normalized growth,"locus YOR061W, strain CKA2, stronger effect = lower value",1.01
same,normalized growth,"locus YOR069W, strain VPS5, stronger effect = lower value",1
same,normalized growth,"locus YOR070C, strain gyp1, stronger effect = lower value",1.02
same,normalized growth,"locus YOR080W, strain dia2, stronger effect = lower value",1.01
same,normalized growth,"locus YOR083W, strain WHI5, stronger effect = lower value",0.986
same,normalized growth,"locus YOR106W, strain vam3, stronger effect = lower value",1.05
same,normalized growth,"locus YOR136W, strain idh2, stronger effect = lower value",0.995
same,normalized growth,"locus YOR144C, strain elg1, stronger effect = lower value",0.99
same,normalized growth,"locus YOR184W, strain ser1, stronger effect = lower value",0.992
same,normalized growth,"locus YOR231W, strain MKK1, stronger effect = lower value",1.05
same,normalized growth,"locus YOR265W, strain rbl2, stronger effect = lower value",1
same,normalized growth,"locus YOR270C, strain vph1, stronger effect = lower value",1.05
same,normalized growth,"locus YOR290C, strain snf2, stronger effect = lower value",1.02
same,normalized growth,"locus YOR316C, strain cot1, stronger effect = lower value",0.997
same,normalized growth,"locus YPL051W, strain arl3, stronger effect = lower value",1.01
same,normalized growth,"locus YPL078C, strain atp4, stronger effect = lower value",1.03
same,normalized growth,"locus YPL106C, strain sse1, stronger effect = lower value",1.05
same,normalized growth,"locus YPL240C, strain hsp82, stronger effect = lower value",1.02
same,normalized growth,"locus YPL241C, strain CIN2, stronger effect = lower value",1.01
same,normalized growth,"locus YPL256C, strain CLN2, stronger effect = lower value",1.01
same,normalized growth,"locus YPR119W, strain clb2, stronger effect = lower value",1
same,normalized growth,"locus YPR141C, strain kar3, stronger effect = lower value",1.01
same,normalized growth,"locus YPR163C, strain tif3, stronger effect = lower value",1.01
same,normalized growth,"locus YPR167C, strain met16, stronger effect = lower value",1
same,normalized growth,"strain wtn01, stronger effect = lower value",1
